For 24 molecules, Potency and outcome results are on record in PubChem BioAssay (NCATS).

Inconclusive results are not listed. Where a call stands in place of a potency, no number is given. Active and inactive are the calls of the source. Calls come from the whole dose curve; as a rule, active = well fitted curve in the direction sought with a large enough effect; inconclusive = small, poorly fitted or top-dose-only effect, or another doubt; inactive = no such curve, though single readings can be large; an effect the other way counts as inactive or inconclusive.

The target of experiment [1] is N-terminal Xaa-Pro-Lys N-methyltransferase 1 (Homo sapiens) (UniProt Q9BV86). The experiment in a line: qHTS Assay for Inhibitors of N-terminal methyltransferase 1 (NTMT1): LOPAC validation of the NTMT1 SAHH-coupled ThioGlo3 Assay (AID 1347143).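 Note: SAH from peptide methylation measured as thiol fluorescence via SAHH coupling and ThioGlo3; nearly all actives have a fitted effect of over 70% in size.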 Note: potency is the fitted concentration of half-maximal effect. Particulars: recombinant NTMT1, SAHH-coupled ThioGlo3 fluorescence; series mostly up to 114 µM. In outline:
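Recombinant human NTMT1 (125nM) was pre-incubated 1 min at room temperature with compounds over a concentration range, then a mix of 100uM SAM, 10uM SAHH and 15uM ThioGlo3 (concentrations in added reagent) was added. ThioGlo3 fluorescence (ex 340/em 450nm) after 30 min was normalized to the initial reading.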
Background: In qHTS, concentration-response curves come from the screen itself.

For experiment [2], the system named is Zika virus NS2B-NS3 protease (unlinked). The experiment in a line: Optimization of GU AMC qHTS for Zika virus inhibitors: Unlinked NS2B-NS3 protease assay (AID 1347151). Note: nearly all actives have a fitted effect of over 80% in size. Note: potency is the fitted concentration of half-maximal effect. The settings on record: recombinant ZIKV NS2B-NS3 protease, fluorogenic AMC substrate; series mostly up to 52.5 µM. In outline: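 In this qHTS, compounds acted on 25 nM unlinked Zika NS2B–NS3 in pH 8.0 Tris/Tween buffer. Cleavage of an AMC peptide ran 15 min at room temperature, to about 20% conversion.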

The subject of experiment [3] is Zika virus NS2B-NS3 protease (linked construct). The experiment in a line: Confirmatory screen NINDS AMC qHTS for Zika virus inhibitors (AID 1347152). Note: nearly all actives have a fitted effect of over 70% in size. Note: potency is the fitted concentration of half-maximal effect. Particulars: Purified linked NS2B-NS3, AMC substrate fluorescence; series mostly up to 56.6 µM. Put shortly:
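Concentration-response confirmation used the NINDS linked protease (NS2B hydrophilic domain joined to NS3 protease domain), 1 nM, with a 15-min compound preincubation. Substrate, Nle-KRR-AMC at 10 microM, was read by UV fluorescence before and after 15 min.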

Experiment [4] deals with Zika virus NS2B-NS3 protease (unlinked complex). The experiment in a line: Confirmatory screen GU AMC qHTS for Zika virus inhibitors (AID 1347153). Note: nearly all actives have a fitted effect of over 70% in size. Particulars: Recombinant NS2B-NS3 protease, AMC substrate fluorescence; series mostly up to 57.1 µM. In outline:
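Compounds were preincubated 15 min at room temperature with 25 nM noncovalent NS2B-NS3 protease at pH 8.0; AMC substrate added at 10 microM and 15-min fluorescence gain (340/450 nm) converted to percent inhibition, fitted 4-parameter.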

Experiment [5] in a line: Confirmatory screen NINDS Rhodamine qHTS for Zika virus inhibitors (AID 1347161). Note: nearly all actives have a fitted effect of over 60% in size. Note: potency is the fitted concentration of half-maximal effect. The settings on record: purified enzyme assay, Rhodamine110 substrate fluorescence, 15 min; series mostly up to 114 µM. In outline:
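Purified linked NS2B-NS3 protease (NS2B hydrophilic domain joined to NS3 protease by flexible linker), 25 nM in 10 mM Tris-HCl pH 8.0, 0.01% Tween 20. Compounds titrated, 15 min preincubation at room temperature; 1.5 microM Rhodamine110 substrate, FITC fluorescence change over 15 min.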

Another experiment concerns the target Furin (Homo sapiens) (UniProt P09958). The experiment in a line: Furin counterscreen qHTS for Zika virus inhibitors (AID 1347149). Note: nearly all actives have a fitted effect of over 70% in size. Note: potency is the fitted concentration of half-maximal effect. Particulars: furin enzymatic counterscreen, fluorogenic substrate; series mostly up to 57.5 µM. In outline:
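Fluorogenic cleavage of BOC-RVRR-AMC (2 microM final, Km ~15 µM) was monitored (ex 340, em 450 nm) at 37C after 15 min RT preincubation of 5 nM furin with compounds in HEPES pH 7.0 buffer with CaCl2 and Triton X-100. Percent inhibition was fitted to a 4-parameter Hill curve.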
(In general: A counterscreen serves to expose hits that act by an unwanted route or on another target.)

Experiment [6] concerns Zika virus NS2B-NS3 protease. The experiment in a line: Primary screen GU AMC qHTS for Zika virus inhibitors (AID 1347154). Note: nearly all actives have a fitted effect of over 70% in size. Note: potency is the fitted concentration of half-maximal effect. Particulars: Zika NS2B-NS3 unlinked protease, AMC fluorogenic substrate; series mostly up to 54.1 µM. In outline:
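Unlinked Zika NS2B hydrophilic domain–NS3 protease complex at 25 nM in 10 mM Tris-HCl pH 8.0, 0.01% Tween 20, with an AMC peptide substrate. Fluorescence change (340/450 nm) over 15 min at room temperature, normalized to controls, fitted to 4-parameter Hill.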

The subject of experiment [7] is Zika virus NS2B-NS3 protease (unlinked complex). The experiment in a line: Primary screen GU Rhodamine qHTS for Zika virus inhibitors: Unlinked NS2B-NS3 protease assay (AID 1347159). Note: nearly all actives have a fitted effect of over 60% in size. Particulars: Recombinant ZIKV NS2B-NS3 protease, Rhodamine110 substrate fluorescence; series mostly up to 107 µM. In outline:
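Percent inhibition derives from the 15-min fluorescence change (ex 480, em 540 nm), normalized to no-enzyme and no-inhibitor wells. Reactions contained 25 nM NS2B-NS3 complex and 1.5 microM substrate in 10 mM Tris-HCl pH 8.0.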

Experiment [8] relates to Zika virus NS2B-NS3 protease (linked construct). The experiment in a line: Primary screen NINDS Rhodamine qHTS for Zika virus inhibitors (AID 1347160). Note: nearly all actives have a fitted effect of over 55% in size. Particulars: purified NS2B-NS3 protease, Rhodamine110 substrate fluorescence; series mostly up to 57.1 µM. In outline:
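In 10 mM Tris-HCl pH 8.0 containing 0.01% Tween 20, linked NS2B-NS3 protease (25 nM final) is exposed to test compounds for 15 min. Cleavage of 1.5 microM Rhodamine110 substrate is tracked by fluorescence over 15 min.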

Sequence of Furin (Homo sapiens) (P09958 whole entry, looked up): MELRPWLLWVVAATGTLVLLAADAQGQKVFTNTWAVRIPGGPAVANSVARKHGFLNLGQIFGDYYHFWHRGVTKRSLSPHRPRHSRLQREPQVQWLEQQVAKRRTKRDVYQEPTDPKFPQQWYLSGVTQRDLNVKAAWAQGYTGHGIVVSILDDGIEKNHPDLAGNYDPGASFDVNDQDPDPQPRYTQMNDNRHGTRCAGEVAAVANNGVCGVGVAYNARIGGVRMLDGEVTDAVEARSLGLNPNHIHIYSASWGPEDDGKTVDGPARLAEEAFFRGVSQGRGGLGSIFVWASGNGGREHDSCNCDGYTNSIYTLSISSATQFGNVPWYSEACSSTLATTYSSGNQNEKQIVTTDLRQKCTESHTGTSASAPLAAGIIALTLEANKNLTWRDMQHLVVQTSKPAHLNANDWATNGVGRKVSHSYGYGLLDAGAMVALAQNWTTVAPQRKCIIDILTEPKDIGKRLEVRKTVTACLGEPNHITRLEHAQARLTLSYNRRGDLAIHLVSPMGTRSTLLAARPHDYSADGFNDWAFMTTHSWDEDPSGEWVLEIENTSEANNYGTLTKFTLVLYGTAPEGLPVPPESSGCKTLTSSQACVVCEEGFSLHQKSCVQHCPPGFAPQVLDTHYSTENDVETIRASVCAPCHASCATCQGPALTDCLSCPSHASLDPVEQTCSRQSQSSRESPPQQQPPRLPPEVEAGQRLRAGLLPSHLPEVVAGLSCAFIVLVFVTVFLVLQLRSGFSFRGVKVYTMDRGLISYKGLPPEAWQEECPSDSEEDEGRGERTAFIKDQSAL
Sequence of N-terminal Xaa-Pro-Lys N-methyltransferase 1 (Homo sapiens) (Q9BV86 whole entry, looked up): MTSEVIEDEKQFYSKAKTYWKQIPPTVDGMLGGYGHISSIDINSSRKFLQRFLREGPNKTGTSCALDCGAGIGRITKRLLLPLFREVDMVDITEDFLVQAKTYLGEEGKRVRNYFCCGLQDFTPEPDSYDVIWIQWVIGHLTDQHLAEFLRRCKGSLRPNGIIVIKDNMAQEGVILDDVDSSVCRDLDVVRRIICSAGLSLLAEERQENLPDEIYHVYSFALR

`NCCCCCCCCCCN`: the Potency result in experiment [1] and in [2] was “inactive” in each case. `CNC(=O)[C@H]1O[C@@H](n2cnc3c(NCc4cccc(I)c4)ncnc32)[C@H](O)C1O` (stereo not given in full): in experiment [1], the Potency result was “inactive”.

On to `CC(=O)SCC[N+](C)(C)C`, for which the Potency result in experiment [1] and in [2] was “inactive” in each case. Consider `Cn1ncc(S(=O)(=O)Cc2ccccc2)c(Br)c1=O`, for which the Potency in experiment [1] was 44.7 µM (active). Also, the Potency entry in experiment [2] was “inactive”.

For the molecule `CC(C)c1cccc(C(C)C)c1N1C(=O)c2ccc(O)cc2C1=O`, the Potency entry in experiment [1] was “inactive”. As to `Nc1ncnc2c1ncn2[C@@H]1O[C@H](CO)C(O)[C@H]1O` (stereo not given in full), the Potency in experiment [1] is 2.24 µM (active). Take `O=C(O)CCCC[C@@H]1CCSS1`: the Potency result in experiment [1] and in experiment [2] was “inactive” each time. `O=C(CCSCc1ccco1)NNC(=O)N1Cc2ccccc2Oc2ccc(Cl)cc21`: the Potency entry in experiment [1] and in [2] was “inactive” each time.

In the case of `Cn1c(=O)c2[nH]c(-c3ccccc3)nc2n(C)c1=O`, the Potency in [3] is 21.5 µM (active). On to `S=c1[nH]c(-c2ccccc2)cn1-c1ccccc1`, for which the Potency entry in experiment [3] is “inactive”. In addition, in experiment [4], the outcome was inactive. Consider `O=C1NC(=O)/C(=C/c2ccc(-c3ccc(F)cc3O)o2)S1`, for which the Potency entry in [3] was “inactive”. Moreover, the result in experiment [4] was inactive. In addition, the Potency in experiment [5] was 24.8 µM (active). In the case of `CN1CCN(c2cc3c(nn2)Oc2ccccc2N3C)CC1`, the Potency in the experiment with Furin (Homo sapiens) was 11.8 µM (active); in experiment [3], 10.5 µM (active); in experiment [6] it was 9.89 µM (active). The Potency entry in [5] is “inactive”.

Regarding `CN1CCc2cc(NC(=O)Nc3cccnc3)ccc21`, in [2], the Potency result was “inactive”. `Brc1c(Br)c(Br)c2n[nH]nc2c1Br`: in [2], the Potency is 26.7 µM (active). Regarding `CC[C@@H](C)[C@H]1O[C@]2(CC[C@H]1C)C[C@@H]1C[C@@H](CC=C(C)[C@@H](O[C@H]3C[C@H](OC)[C@@H](O[C@H]4C[C@H](OC)[C@@H](O)[C@H](C)O4)[C@H](C)O3)[C@@H](C)C=CC=C3CO[C@@H]4[C@H](O)C(C)=C[C@@H](C(=O)O1)[C@]34O)O2`, the Potency entry in the experiment with Furin (Homo sapiens) is “inactive”. Take `CCN(CC)CCCCNc1ncc2cc(-c3c(Cl)cccc3Cl)c(NC(=O)NC(C)(C)C)nc2n1`: in experiment [1], the Potency is 44.7 µM (active). The Potency entry in experiment [7] and in experiment [8] was “inactive” in each case. Take `Nc1nc(Nc2ccccc2)nc2c1ncn2[C@@H]1O[C@H](CO)[C@@H](O)[C@H]1O`: in experiment [2], the Potency entry was “inactive”.

Turning to `COC(=O)C1=C(C)NC(C)=C(C(=O)OC)C1c1cccc(NC(=O)NCCCN2CCC(c3cccc(OC)c3)CC2)c1`, the Potency with Furin (Homo sapiens) is 30.3 µM (active). Also, the Potency entry in [3], in experiment [7], in experiment [8] and in experiment [5] was “inactive” each time. Also, in experiment [4], the outcome was inactive. As to `O=C(O)CC[C@@H](C(=O)O)N1C(=O)c2ccccc2C1=O`, the Potency entry in experiment [2] is “inactive”. In the case of `Nc1nc(Cl)nc2c1ncn2[C@@H]1O[C@H](COP(=O)(O)OP(=O)(O)OP(=O)(O)O)[C@@H](O)[C@H]1O`, the Potency entry in experiment [2] is “inactive”. As to `O=C1/C(=C/c2ccsc2)CC/C1=C\c1cccs1`, in [2], the Potency entry was “inactive”.

`CNC(=O)[C@H]1O[C@@H](n2cnc3c(NCc4cccc(I)c4)ncnc32)[C@H](O)[C@@H]1O`: the Potency result in experiment [2] and in experiment [6] was “inactive” each time. For `C=C[C@@H]1CN2CC[C@@H]1C[C@H]2[C@H](O)c1ccnc2ccc(OC)cc12`, the Potency with Furin (Homo sapiens) was 24.1 µM (active). The outcome in [4] was inactive. Moreover, the Potency entry in [5] was “inactive”. In the case of `N=c1ccn2c(n1)O[C@H]1[C@H](O)[C@@H](CO)O[C@H]12`, in [2], the Potency entry was “inactive”.
